Measurements published in PubChem BioAssay (NCATS).
Inconclusive results are not listed. Calls of active or inactive are those of the source. Calls come from the whole dose curve; as a rule, active = well fitted curve in the direction sought with a large enough effect; inconclusive = small, poorly fitted or top-dose-only effect, or another doubt; inactive = no such curve, though single readings can be large; an effect the other way counts as inactive or inconclusive.

Tests used:
[1] = test system: NIH3T3; test: qHTS assay to identify novel small-molecules to repurpose for Merkel cell carcinoma treatment (AID 1296009); details: MCC and control cell lines, CellTiter-Glo viability, 72 h; at 44.8 µM (top of the series) unless noted; note: nearly all actives have a fitted effect of over 60% in size
In short: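 After compound transfer in DMSO, plates were kept 72 hr at 37 degree celsius. Luminescent ATP signal from CellTiter-Glo served as viability measure, normalized against DMSO and no-cell controls.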

[2] = test system: C33A; test: Primary qHTS to identify gynecologic anti-cancer compounds using libraries of approved drugs and bioactive compounds (AID 1345084); details: Gynecologic cancer cell panel viability, ATPlite luminescence, 48 h; series mostly up to 57.5 µM; note: % is set by controls: 0 for no effect and ±100 for the full control effect; nearly all actives have a fitted effect of over 55% in size
In short: (§1)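 ATP-based viability (ATPlite), 1,000 cells/well, 16 h pre-incubation, 48 h compound at 37 C, 5% CO2, 15 min RT before read.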

[3] = test system: CAOV3; test: as above; details: Gynecologic cancer cell panel viability, ATPlite luminescence, 48 h; series mostly up to 57.5 µM
In short: as §1

[4] = test system: CASKI; test: as above; details: Gynecologic cancer cell panel viability, ATPlite luminescence, 48 h; series mostly up to 57.5 µM
In short: as §1

[5] = test system: Es-2; test: as above; details: Gynecologic cancer cell panel viability, ATPlite luminescence, 48 h; series mostly up to 57.5 µM
In short: as §1

[6] = test system: HeLa; test: as above; details: Gynecologic cancer cell panel viability, ATPlite luminescence, 48 h; series mostly up to 57.5 µM
In short: as §1

[7] = test system: Hek293T; test: as above; details: Gynecologic cancer cell panel viability, ATPlite luminescence, 48 h, control line for the selectivity index; series mostly up to 57.5 µM
In short: as §1

[8] = test system: JEG-3; test: as above; details: Gynecologic cancer cell panel viability, ATPlite luminescence, 48 h; series mostly up to 57.5 µM
In short: as §1

[9] = test system: OV90; test: as above; details: Gynecologic cancer cell panel viability, ATPlite luminescence, 48 h; series mostly up to 57.5 µM
In short: as §1

[10] = test system: PA-1; test: as above; details: Gynecologic cancer cell panel viability, ATPlite luminescence, 48 h; series mostly up to 57.5 µM
In short: as §1

[11] = test system: SKOV3; test: as above; details: Gynecologic cancer cell panel viability, ATPlite luminescence, 48 h; series mostly up to 57.5 µM
In short: as §1

[12] = test system: Tov-21-G; test: as above; details: Gynecologic cancer cell panel viability, ATPlite luminescence, 48 h; series mostly up to 57.5 µM
In short: as §1

[13] = test system: Tov112D; test: as above; details: Gynecologic cancer cell panel viability, ATPlite luminescence, 48 h; series mostly up to 57.5 µM
In short: as §1

CN(C)c1cccc(-c2c3c(=O)n(-c4ccccc4Cl)[nH]c3cc(=O)n2C)c1
inactive: outcome [1] | Potency [2] | Potency [3] | Potency [4] | Potency [5] | Potency [6] | Potency [7] | Potency [8] | Potency [9] | Potency [10] | Potency [11] | Potency [12] | Potency [13]

NCCOCCOCCNC(=O)Cc1ccc(Nc2nc(NCc3ccc(F)cc3)nc(NCC3CCCCC3)n2)cc1
inactive: outcome [1] | Potency [2] | Potency [3] | Potency [4] | Potency [5] | Potency [6] | Potency [7] | Potency [8] | Potency [9] | Potency [10] | Potency [11] | Potency [12] | Potency [13]

C[C@@H]1O[C@@H](O[C@H]2[C@H](O[C@H]3[C@H](O[C@H]4CC[C@@]5(C=O)C(CC[C@]6(C)C5CC=C5C7CC(C)(C)C[C@@H](O)[C@]7(C)CC[C@]56C)C4(C)C)O[C@H](C(=O)O)[C@@H](O)[C@@H]3O)OC[C@@H](O)[C@@H]2O)[C@H](O)[C@H](O)[C@H]1O (stereo partly specified)
inactive: outcome [1] inactive [at 9.27 µM] | activity change, negative = cytotoxicity [2] 7.86% [at 11.6 µM] | activity change, negative = cytotoxicity [3] 38.3% [at 11.6 µM] | activity change, negative = cytotoxicity [4] 0.905% [at 11.6 µM] | activity change, negative = cytotoxicity [5] 9.36% [at 11.6 µM] | activity change, negative = cytotoxicity [6] 2.37% [at 11.6 µM] | activity change, negative = cytotoxicity [7] -7.04% [at 11.6 µM] | activity change, negative = cytotoxicity [8] 9.31% [at 11.6 µM] | activity change, negative = cytotoxicity [9] 6.53% [at 11.6 µM] | activity change, negative = cytotoxicity [10] 13.9% [at 11.6 µM] | activity change, negative = cytotoxicity [11] 13.5% [at 11.6 µM] | activity change, negative = cytotoxicity [12] 8.97% [at 11.6 µM] | activity change, negative = cytotoxicity [13] 15.2% [at 11.6 µM]

C=C1CC[C@@H]2[C@](C)(CO[C@@H]3O[C@H](CO)[C@@H](O)[C@H](O)[C@H]3O)CCC[C@@]2(C)[C@@H]1CCC1=CCOC1=O
inactive: outcome [1] inactive [at 17.4 µM] | Potency [2] | Potency [3] | Potency [4] | Potency [5] | Potency [6] | Potency [7] | Potency [8] | Potency [9] | Potency [10] | Potency [11] | Potency [12] | Potency [13]

C[C@@H]1O[C@@H](O[C@H]2[C@H](OC(=O)C34CCC5(C)C(=CCC6C7(C)CC(O)C(O[C@@H]8O[C@H](C(=O)O)[C@@H](O)[C@H](O)[C@H]8O)C(C)(C(=O)O)C7CCC65C)C3CC(C)(C)CC4O)O[C@H](C)[C@@H](O)[C@@H]2O)[C@H](O)[C@@H](O[C@@H]2OC[C@](O)(CO)[C@H]2O[C@@H]2O[C@H](CO)[C@@H](O)[C@H](O)[C@H]2O)[C@H]1O (stereo partly specified)
inactive: outcome [1] inactive [at 9.27 µM] | activity change, negative = cytotoxicity [2] -3.41% [at 6.55 µM] | activity change, negative = cytotoxicity [3] 7.58% [at 6.55 µM] | activity change, negative = cytotoxicity [4] 3.56% [at 6.55 µM] | activity change, negative = cytotoxicity [5] -1.29% [at 6.55 µM] | activity change, negative = cytotoxicity [6] -4.39% [at 6.55 µM] | activity change, negative = cytotoxicity [7] 5.55% [at 6.55 µM] | activity change, negative = cytotoxicity [8] 16.4% [at 6.55 µM] | activity change, negative = cytotoxicity [9] -2.48% [at 6.55 µM] | activity change, negative = cytotoxicity [10] 9.01% [at 6.55 µM] | activity change, negative = cytotoxicity [11] 13.1% [at 6.55 µM] | activity change, negative = cytotoxicity [12] -3.03% [at 6.55 µM] | activity change, negative = cytotoxicity [13] 10.3% [at 6.55 µM]

CC(C)(OC1OC(CO)C(O)C(O)C1O)C1CCC(O)(CO)C2CC(O)C(C)(O)C2C1 (stereo unspecified)
inactive: outcome [1] inactive [at 17.4 µM] | Potency [2] | Potency [3] | Potency [4] | Potency [5] | Potency [6] | Potency [7] | Potency [8] | Potency [9] | Potency [10] | Potency [11] | Potency [12] | Potency [13]

O=C(/C=C/c1ccc(O)cc1)OCC1=C[C@@H](O)[C@@H]2C=CO[C@@H](O[C@@H]3O[C@H](CO)[C@@H](O)[C@H](O)[C@H]3O)[C@H]12
inactive: outcome [1] inactive [at 17.4 µM] | Potency [2] | Potency [3] | Potency [4] | Potency [5] | Potency [6] | Potency [7] | Potency [8] | Potency [9] | Potency [10] | Potency [11] | Potency [12] | Potency [13]

O=C(/C=C/c1ccccc1)OCC1=CC[C@@H]2C(C(=O)O)=CO[C@@H](O[C@@H]3O[C@H](CO)[C@@H](O)[C@H](O)[C@H]3O)[C@H]12
inactive: outcome [1] inactive [at 17.4 µM] | Potency [2] | Potency [3] | Potency [4] | Potency [5] | Potency [6] | Potency [7] | Potency [8] | Potency [9] | Potency [10] | Potency [11] | Potency [12] | Potency [13]

CC1(CO)CC[C@]2(C(=O)O[C@@H]3O[C@H](CO)[C@@H](O)[C@H](O)[C@H]3O)CC[C@]3(C)C(=CCC4[C@@]5(C)CC[C@H](O[C@@H]6O[C@H](C(=O)O)[C@@H](O)[C@H](O)[C@H]6O)C(C)(C)C5CC[C@]43C)C2C1 (stereo partly specified)
inactive: outcome [1] inactive [at 9.27 µM] | activity change, negative = cytotoxicity [2] 12.6% [at 11.6 µM] | activity change, negative = cytotoxicity [3] 12.9% [at 11.6 µM] | activity change, negative = cytotoxicity [4] -3.81% [at 11.6 µM] | activity change, negative = cytotoxicity [5] 8.61% [at 11.6 µM] | activity change, negative = cytotoxicity [6] 8.66% [at 11.6 µM] | activity change, negative = cytotoxicity [7] 11.3% [at 11.6 µM] | activity change, negative = cytotoxicity [8] 10.8% [at 11.6 µM] | activity change, negative = cytotoxicity [9] 2.36% [at 11.6 µM] | activity change, negative = cytotoxicity [10] 28.3% [at 11.6 µM] | activity change, negative = cytotoxicity [11] 13% [at 11.6 µM] | activity change, negative = cytotoxicity [12] 6.77% [at 11.6 µM] | activity change, negative = cytotoxicity [13] 9.6% [at 11.6 µM]

CC(C)=CC/C=C(/C)[C@H]1CC[C@]2(C)[C@@H]1[C@H](O)CC1[C@@]3(C)CC[C@H](O)C(C)(C)[C@@H]3[C@@H](O[C@@H]3O[C@H](CO)[C@@H](O)[C@H](O)[C@H]3O[C@@H]3O[C@@H](C)[C@H](O)[C@@H](O)[C@H]3O)C[C@]12C (stereo partly specified)
inactive: outcome [1] inactive [at 17.4 µM] | Potency [2] | Potency [3] | Potency [4] | Potency [5] | Potency [6] | Potency [7] | Potency [8] | Potency [9] | Potency [10] | Potency [11] | Potency [12] | Potency [13]

CCOC(=O)c1ccc(N(C)c2csc(-c3ccccc3)n2)cc1
inactive: outcome [1] | Potency [2] | Potency [3] | Potency [4] | Potency [5] | Potency [6] | Potency [7] | Potency [8] | Potency [9] | Potency [10] | Potency [11] | Potency [12] | Potency [13]

C[C@@H]1CC[C@]2(C(=O)O[C@@H]3O[C@H](CO)[C@@H](O)[C@H](O)[C@H]3O)CC[C@]3(C)C(=CCC4[C@@]5(C)C[C@@H](O)[C@H](O)C(C)(C)C5CC[C@]43C)C2[C@]1(C)O (stereo partly specified)
inactive: outcome [1] inactive [at 17.4 µM] | Potency [2] | Potency [3] | Potency [4] | Potency [5] | Potency [6] | Potency [7] | Potency [8] | Potency [9] | Potency [10] | Potency [11] | Potency [12] | Potency [13]
